Hits are enriched below; roughly 4% of the tested compounds scored in any of these assays.
TRHR enhancer = TRH receptor (human) allosteric enhancement; AID 493056; TRHR cells, fluo-8 calcium fluorescence, EC20 TRH enhancement; enhancement, % at 2 µM; 360,000 compounds, 0.66% hits; P34981; in the data active = enhancement above about 30%; also: 0% is about no effect
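Enhancer read-out: after compound pinning and an initial kinetic agonist-mode read, an EC20 of TRH (10 nM final) was injected and fluo-8 calcium signal (Ex 480/Em 530) followed at 1 s/cycle for 100 cycles in TRHR-expressing cells.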
TRHR agonist = activates the human TRH receptor; P34981; TRHR cells, calcium flux fluo-8, FDSS agonist mode; activation, % at 2 µM; 360,000 compounds, 0.18% hits; AID 493084; also: 0% is about no effect
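Steps: seed TRHR cells overnight; add fluo-8 no-wash Ca dye, RT 30 min–1.5 h; record 10 s baseline; pin-transfer compounds; monitor fluorescence 1 cycle/s for the agonist window. Calcium increases flag candidate agonists.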
D1 agonist = agonists of human D1 dopamine receptor; AID 504660; HEK293 T-REx D1 cells, calcium flux, agonist mode; P21728; activation, % at 2 µM; 360,000 compounds, 1% hits; also: 0% is about no effect
Target sequence (P21728 whole entry, looked up): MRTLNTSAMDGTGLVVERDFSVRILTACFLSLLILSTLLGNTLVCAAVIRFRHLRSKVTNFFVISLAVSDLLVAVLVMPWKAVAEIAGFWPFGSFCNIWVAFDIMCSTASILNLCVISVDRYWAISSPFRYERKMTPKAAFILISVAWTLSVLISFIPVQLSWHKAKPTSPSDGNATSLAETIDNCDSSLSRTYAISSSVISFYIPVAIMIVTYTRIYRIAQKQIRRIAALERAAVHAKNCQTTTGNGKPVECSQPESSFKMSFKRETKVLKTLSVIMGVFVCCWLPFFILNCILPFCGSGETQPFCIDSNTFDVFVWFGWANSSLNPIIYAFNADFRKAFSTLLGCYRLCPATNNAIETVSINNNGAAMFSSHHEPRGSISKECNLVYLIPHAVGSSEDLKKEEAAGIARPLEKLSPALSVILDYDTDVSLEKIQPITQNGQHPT
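Inducible HEK293 T-REx D1 cells, force-coupled to calcium signalling, were plated at 4000 cells/well with tetracycline and held overnight at 30 C. After no-wash calcium dye loading, compound-evoked calcium rise over 180 s flagged agonists.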
D1 potentiator = human D1 dopamine receptor positive modulation | P21728 | HEK293 TREx D1 cells, calcium flux, dopamine EC20 potentiation | potentiation, % at 10 µM | 360,000 compounds, 0.036% hits; in the data active = potentiation above about 30%; also: 0% is about no effect
D1 antag = antagonists of human D1 dopamine receptor; activity change, negative = inhibition, % at 10 µM; 360,000 compounds, 3.2% hits; P21728; HEK293 TREx D1 cells, calcium flux, dopamine EC80; active compounds read low; AID 504652; in the data active = activity change below about -30%; also: % is scaled to controls: 0 for no effect and ±100 for the full control effect
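Tetracycline-induced HEK293 T-REx cells with force-coupled D1 receptor were loaded with a no-wash calcium dye. Compound was added after a 10 s baseline and read kinetically for 180 s; EC80 dopamine was then added and calcium flux followed another 180 s.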
Glioma ERSR ind = ER stress response induction in glioma | AID 602332 | 420,000 compounds, 0.02% hits | U87-MG GRP78 promoter luciferase reporter, 16 h | Potency, µM, for inactives: at the top dose activation, usual class: activators; active = well fitted activation curve with a large enough effect; also: potency is read from the fitted curve at half-maximal effect; series mostly up to about 76 µM; % of control where 0% means no effect; nearly all actives have a fitted effect of over 35% in size
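Stably transfected U87-MG human glioma cells carrying a GRP78-based luminescent sensor were seeded at 1000 cells/well, pin-dosed with compounds and incubated 16 h. Luciferase reagent was then added, and end-point luminescence was read after 10 min at room temperature.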
* marks the source's active call; other numbers are inactive results; . = no result shown. Rule as the data show it, unless noted: active = activation above about 30%; inactive = the rest.

SMILES | TRHR enhancer | TRHR agonist | D1 agonist | D1 potentiator | D1 antag | Glioma ERSR ind
COc1ccc(NC(=S)N(CCc2ccc(OC)c(OC)c2)Cc2ccccn2)cc1 | -18 | 0 | 2 | 1 | -6 | 3%
CCCN1CCC(NC(=O)c2cccc(Oc3ccccc3)c2)CC1 | -4 | 2 | 2 | -5 | -14 | 0%
O=C(O)CC1SC(=Nc2ccccc2)N(c2ccccc2)C1=O (configuration not stated) | 1 | 0 | -1 | -5 | -31* | 1%
COc1cc(C(=O)NC(=S)NNC(=O)c2ccc3c(c2)OCO3)cc(OC)c1OC | 3 | 1 | 4 | 8 | -21 | -7%
COCCN1C=C2C(=O)C(C)(OC(=O)c3cccs3)C(=O)C=C2C=C1CCCC(=O)OC (configuration not stated) | -6 | 0 | 6 | -6 | -36* | -2%
Cc1ccc(-c2c(C#N)c(N)nc3c2CCCCCC3)o1 | -10 | 0 | 2 | -3 | -6 | 3%
COc1ccc(N=C(N)SCc2ccccn2)cc1 | -8 | 14 | 21 | -10 | -43* | 0%
CCc1ccc(NC(=O)c2ccc(-c3ccccc3)s2)cc1 | -2 | -1 | 3 | -3 | -6 | -2%
O=Cc1c(NCc2ccc(Cl)cc2)c2ccccc2[nH]c1=O | -9 | 0 | 4 | -6 | -37* | -5%
CCSc1cc(N2CCCC2)nc(-c2cccc(C)c2)n1 | 31* | -1 | 16 | 6 | 5 | -2%
COc1cc(C2/C(=C(\O)c3ccc4c(c3)OCCO4)C(=O)C(=O)N2Cc2ccco2)cc(OC)c1OC (configuration not stated) | -1 | 0 | 1 | -8 | -33* | -3%
Cc1ccc(NC(=O)NC2CCCCCCC2)cc1 | -3 | 0 | 1 | -11 | -32* | 3%
O=C(NCC(c1ccco1)N1CCc2ccccc21)C(=O)Nc1ccccc1F (configuration not stated) | 7 | 0 | 1 | -10 | -3 | -6%
Cc1ccc(S(=O)(=O)N(C)C)cc1NC(=O)C1CCN(C(=O)Nc2ccccc2)CC1 | -5 | 0 | 2 | -6 | -34* | -1%
CCc1ccc(CN2CCCC(CNC(=O)c3cc(OC)cc(OC)c3)C2)cc1 (configuration not stated) | -4 | 0 | 9 | 0 | -37* | -4%
CC(=O)c1cn(-c2ccc(Cl)cc2)c(=O)[nH]c1=O | -5 | 0 | 0 | -1 | -32* | -6%
CC(=O)c1ccc(N2CCN(C(C)C(=O)Nc3ccc4c(c3)OCCO4)CC2)cc1 (configuration not stated) | . | . | . | . | . | -4%
O=C1C=C(c2ccc(C(=O)O)cc2)C[C@@H](c2ccc(Cl)cc2)C1 | -3 | 0 | 0 | -1 | -5 | 3%
O=C1N=C(N2CCOCC2)S/C1=C/c1ccc(-c2ccccc2Cl)o1 | 8 | 0 | 2 | 2 | 4 | 0%
O=C(NCc1ccc(OC(F)(F)F)cc1)c1cccc2c1C(=O)c1ccc(N3CCCCC3)cc1S2(=O)=O | . | . | . | . | . | -4%
C/C(=N\NC(=O)c1nnn(-c2nonc2N)c1-c1cccs1)c1ccc(C)cc1 | 15 | 10 | 87* | 4 | 23 | -2%
O=C(NCc1csc(-c2ccccc2)n1)c1ccco1 | -5 | -1 | 4 | -4 | -5 | 11%
CCOc1cccc(Oc2ncccc2C(=O)/C(C#N)=C/N(C)C)c1 | -4 | 0 | 3 | -3 | -38* | -5%
CCCCc1cc(=O)oc2cc(O)cc(O)c12 | -6 | 0 | 0 | -3 | 2 | 7%
N#CC(C#N)=C/C=C(\Nc1ccc(Cl)cc1)c1ccc(Cl)cc1 | -1 | 22 | 79* | -10 | -28 | 1%
SMILES | TRHR enhancer | TRHR agonist | D1 agonist | D1 potentiator | D1 antag | Glioma ERSR ind
O=C(CNC(=O)c1ccco1)OCc1c(F)cccc1Cl | 4 | 0 | 4 | 1 | 7 | -5%
COc1ccc(/C=N/NC(=O)c2nc(-c3ccccc3)n(-c3ccccc3)n2)c(O)c1 | 1 | 3 | 8 | -8 | -61* | -2%
CC1(C)Cc2c(C#N)c(N3CCN(C(=O)c4ccccc4)CC3)nc(-c3ccco3)c2CS1 | 33* | -1 | 1 | 0 | 8 | -3%
COc1ccccc1Cn1cc(C(=O)c2ccc(C)cc2)c(=O)c2cc(F)cc(F)c21 | 2 | 0 | -1 | 2 | 7 | -3%
COc1ccc(C(=O)Nc2nc3n(n2)C(c2ccc(Cl)cc2)C=C(c2ccccc2)N3)cc1OC (configuration not stated) | 7 | 30* | 39* | -1 | -2 | -2%
COCCCNC(=O)Cn1cc(/C=C(\C#N)C(=O)NC2CCCC2)c2ccccc21 | 4 | 0 | -1 | 1 | 11 | 0%
COCCn1nnnc1CN(CCc1ccccc1)Cc1cc2ccc(C)cc2[nH]c1=O | 6 | 0 | 0 | -1 | -38* | -2%
CCCc1cc(-c2n[nH]c(=S)n2-c2cccc(C)c2)cs1 | -1 | -1 | 4 | -7 | 6 | 2%
Nc1nnc(SCC(=O)Nc2nccs2)s1 | -3 | 1 | 1 | -5 | -43* | -2%
CCOc1ccc(S(=O)(=O)N2CCC(n3c(C)nc4cccnc43)CC2)cc1 | 0 | 3 | 34* | -6 | -28 | -2%
CCc1cc(C(c2ccncc2)N2CCN(C)CC2)c(NC(=O)c2ccccc2)s1 (configuration not stated) | -2 | 0 | 5 | 0 | 5 | 0%
Cc1ccsc1/C=N/NC(=O)c1ccncc1 | -1 | 0 | 3 | 2 | 5 | 1%
COc1ccc(Cl)cc1NC(=O)C1CCCN(c2ncnc3onc(C)c23)C1 (configuration not stated) | 24 | -1 | 8 | -4 | 0 | 0%
CN(CC(=O)Nc1ccc(S(=O)(=O)N2CCCC2)cc1)Cc1ccc(Cl)cc1Cl | -1 | 1 | 4 | 0 | 18 | -2%
C=CCC1NS(=O)(=O)OC2CCCCC12 (configuration not stated) | 1 | 0 | 2 | 0 | -5 | -2%
O=C(NCc1cccnc1)C1CCN(S(=O)(=O)c2cccs2)CC1 | -1 | 1 | 1 | -5 | 9 | -2%

Source: PubChem BioAssay (National Center for Advancing Translational Sciences (NCATS))
